In PubChem BioAssay AID485313 (National Center for Advancing Translational Sciences (NCATS), 2010):
Screen size: about 320,000 compounds; about 7,600 (2.4%) were called active. A call without a number means that no potency is given here. About 3% were inconclusive and are not listed. Calls follow the shape of the dose curve; as a rule, active = well fitted activation curve with a large enough effect; inconclusive = small, poorly fitted or top-dose-only effect; inactive = no such curve, though single readings can be large or run the other way. For the sample, actives were picked, then their nearest neighbours and some compounds at random.

Assay: qHTS Assay for NPC1 Promoter Activators; also: nearly all actives have a fitted effect of over 60% in size;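 as to activation: reporter is driven by a mutant NPC1 promoter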
Conditions: Huh7 NPC1 promoter luciferase reporter, 24 h; series mostly up to 9.22 µM
Outline: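 Stably transfected Huh7 (NPC1 promoter→luciferase), 1500 cells/well in Opti-MEM + 10% FBS, 2 h settle, then compound 24 h at 37 °C. Luminescence after 10 min with Amplite reagent.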
Potency is read from the fitted curve at half-maximal effect.

Structure (SMILES) | Potency
c1ccc(-n2ncc3c(N4CCCC4)ncnc32)cc1 | 2510 nM (active)
Cc1nn(Cc2ccccc2)c(C)c1C(=O)N1CCN(CC(=O)Nc2ccccc2Cl)CC1 | inactive
O=C(Cc1nc2ccccc2[nH]c1=O)c1ccc(Cl)cc1 | 3160 nM (active)
CCSc1nnc(NC(=O)c2ccc(C)cc2)s1 | 1120 nM (active)
Cc1ccc(NC(=O)c2cc3ccccc3o2)cc1 | 3160 nM (active)
CCOc1ccc(S(=O)(=O)NCCC(=O)NCC2CCCO2)cc1 (stereo not drawn) | inactive
O=C(NCCSc1ncc(-c2ccccc2)[nH]1)c1ccco1 | inactive
CSCCC(NC(=O)c1ccccc1)C(=O)N1CCN(Cc2ccc(Cl)cc2)CC1 (stereo not drawn) | inactive
Cc1cc(C)cc(-c2nnc(SCC(=O)NC3CC3)o2)c1 | inactive
CN(CC(=O)NCc1ccc2c(c1)OCO2)CC(=O)Nc1ccc(F)c(F)c1F | inactive
Cc1cc(C)nc(Nc2n[nH]c(-c3ccccc3N)n2)n1 | 447 nM (active)
Cc1cccc(-n2cnc(C(=O)NNC(=S)Nc3ccccc3)c2)n1 | inactive
O=C(Nc1cccnc1)c1cccc(S(=O)(=O)N2CCCC2)c1 | inactive
Cc1cc(=O)oc2cc(NC(=O)C(C)Oc3ccccc3)ccc12 (stereo not drawn) | inactive
COc1cc2ccccc2cc1C(=O)Nc1ccc(NC(=O)c2cccs2)cc1 | inactive
CCC(=O)Nc1ccc(C(=O)Nc2cc(C)on2)cc1 | inactive
Cc1n[nH]c(=O)c2c(NC(=O)CSc3cc(Cl)ccc3Cl)oc(C)c12 | inactive
COc1cc(OC)cc(C(=O)OCC(=O)Nc2ccc(F)cc2F)c1 | inactive
O=C(OCC(=O)N1CCOCC1)c1ccc2ccccc2c1 | inactive
COc1ccccc1S(=O)(=O)NCc1ccc(C(=O)N(C)Cc2ccc(F)cc2)cc1 | inactive
CN(C)CCN=c1cc(-c2ccccc2)oc2ccc(Cl)cc12 | 2820 nM (active)
O=C(CN1CCCSc2ccccc21)N1CCN(S(=O)(=O)c2cccc(F)c2)CC1 | inactive

Structure (SMILES) | Potency
Fc1ccc2nc(N3CCCCC3)sc2c1 | 3550 nM (active)
COc1ccc(NC(=O)c2ccc(C#CC(C)(C)O)cc2)cc1 | inactive
Cc1ccc(C(=O)NNC(=O)c2cc3cc4ccccc4nc3s2)cc1 | inactive
C=CCC1(CC=C)CCCN1C(=O)c1cc(COc2ccc(-n3cncn3)cc2)on1 | inactive
O=C(NNc1ncnc2c1cnn2-c1ccccc1)c1ccco1 | inactive
O=C(Nc1ccc(NC(=O)c2ccco2)c(Cl)c1)c1cccc([N+](=O)[O-])c1 | inactive
C=CCn1cc(-c2cccc(C(F)(F)F)c2)cc(C#N)c1=O | inactive
O=C(NC1CCCCCC1)c1cccnc1Sc1ccc(Cl)cc1 | inactive
COc1nc(-c2ccc(Cl)cc2)ccc1-c1noc(-c2cccs2)n1 | inactive
CCc1ccc(NC(=O)N2CCN(c3ccccc3)CC2)cc1 | inactive
CCCC(=O)N1c2ccc(-c3csc(N)n3)cc2CC1C (stereo not drawn) | 2820 nM (active)
Cc1ccccc1-c1cc(C(=O)NCc2cccs2)n(CC2CC(c3cccnc3)=NO2)n1 (stereo not drawn) | inactive
COc1cccc(C(=O)Nc2cccnc2)c1OC | inactive
Cc1nc2cc(NC(=O)Nc3cccc(F)c3)ccc2n1C | 100 nM (active)
Cc1nc2ccc(NC(=O)C3CCCCC3)cc2s1 | inactive
Cc1nc(N)sc1N=Nc1c(C)n(C)n(-c2ccccc2)c1=O | inactive
CC(=O)c1sc(N/N=C\c2ccc(C)cc2)nc1C | 3550 nM (active)
O=C(CSc1n[nH]c(-c2cccs2)n1)N1CCCCC1 | inactive
N#CCC(=O)Nc1ccc(C(=O)OCC(=O)Nc2sc3c(c2C#N)CCCC3)cc1 | inactive
CCOc1ccc(NS(=O)(=O)c2ccc(Cl)c(C(=O)N(C)Cc3cccnc3)c2)cc1 | inactive
Cc1ccn(-c2cccc(-n3ccc(C)n3)n2)n1 | 3160 nM (active)
CC(=O)c1ccc(NC(=O)c2ccc3c(Cl)c4c(nc3c2)CCCC4)cc1 | inactive

Structure (SMILES) | Potency
O=C(NC(=S)NC1CCCCC1)c1ccc(Cl)cc1 | inactive
O=C(CNC(=O)c1ccc2ccccc2c1)Nc1ncccc1O | inactive
COc1ccc(/C=N/Nc2cc(N3CCOCC3)nc(C)n2)c(OC)c1 | inactive
Cn1c(N)c(C(=O)COC(=O)/C=C/c2cccc(C(F)(F)F)c2)c(=O)n(C)c1=O | inactive
CN(CC(=O)Nc1ccc(Cl)c(C(F)(F)F)c1)C(=O)CCC(=O)c1ccccc1 | inactive
Cc1ccccc1N/N=C/c1ccc(N2CCOCC2)cc1 | 3160 nM (active)
Cc1cccc(NC(=O)CN2CCN(CC(=O)NCC3(N4CCCCC4)CCCCC3)CC2)c1C | inactive
N#Cc1ccc(C2=CC(=O)C[C@H](c3ccc(Cl)cc3)C2)cc1 | inactive
Cc1ccc(CN2CC(C(=O)NNC(=O)Cn3ccc(C(F)(F)F)n3)CC2=O)cc1 (stereo not drawn) | inactive
S=C(c1ccccc1)N1CCCC1 | inactive
Cc1ccccc1-c1n[nH]c(=S)n1C | inactive
CCN(C(=O)CSc1nc(N)cc(=O)[nH]1)C1CCS(=O)(=O)C1 (stereo not drawn) | inactive
COc1ccc(NC(=O)CSc2nc3ccccc3c(=O)n2C)cc1 | inactive
Cc1ccc(F)cc1S(=O)(=O)Nc1cccc(C(=O)N2CCCC(C(N)=O)C2)c1 (stereo not drawn) | inactive
O=C(NCc1ccccc1CN1CCCC1)c1cccc(S(=O)(=O)Nc2ccc(F)cc2)c1 | inactive
COc1cc(-c2nnn(CC(=O)NCc3ccccc3)n2)cc(OC)c1OC | inactive
CCc1c(C)nc2cc(C)[nH]n2c1=O | inactive
Cc1ccc(NC(=O)C(C)Sc2nnc(C3CC3)n2C2CC2)cc1S(=O)(=O)N1CCOCC1 (stereo not drawn) | inactive
CN(CC(=O)NCCc1ccc(F)cc1)CC(=O)Nc1ccc(F)c(F)c1F | inactive
Cc1ccc(NC(=O)CNCc2ccccn2)cc1S(=O)(=O)N(C)C | inactive
O=C(Nc1cccc(NC(=O)c2ccccc2[N+](=O)[O-])c1)c1ccccc1Cl | inactive
COc1ccccc1N1CCN(/N=C\C(Br)=C\c2ccccc2)CC1 | inactive

Structure (SMILES) | Potency
COc1ccc2cc(C(=O)O)n(CC(=O)c3ccccc3)c2c1 | inactive
COc1ccccc1OCC(=O)OCc1cc(-c2ccco2)on1 | inactive
CC1CCCC(C)N1C(=O)COC(=O)COc1ccccc1C#N (stereo not drawn) | inactive
COCCNC(=O)c1ccc2nc(Cc3ccc(OC)c(OC)c3)oc2c1 | inactive
COc1ccc(NC(=O)Nc2cccc3cccnc23)cc1 | inactive
NC(=O)CSc1nnc(NC(=O)c2ccc3ccccc3c2)s1 | 3160 nM (active)
O=C(COC(=O)c1ccc(Oc2ccccc2)cc1)Nc1nnc(-c2ccccc2)o1 | inactive
CSc1ccccc1C(=O)OCC(=O)N1CCN(C(C)=O)CC1 | inactive
CN(CC(=O)NC1CCN(Cc2ccccc2)CC1)S(=O)(=O)c1ccc(Cl)s1 | inactive
O=c1ccc2c(-c3ccccc3S(=O)(=O)O)c3ccc(O)c(O)c3oc-2c1O | inactive
Cc1ccc(-n2c(C)cc(/C=C(\C#N)C(=O)NCC3CCCO3)c2C)cc1 (stereo not drawn) | 3160 nM (active)
CC(C)C(=O)Nc1ccc2oc(=O)ccc2c1 | inactive
O=C(Nc1ccc2sc3ccccc3c(=O)c2c1)c1ccccc1Cl | 3160 nM (active)
O=C(Nc1cccc(F)c1)NC1CCCCCCC1 | 2510 nM (active)
CCN(CC)CCN1C(=O)C(=O)/C(=C(/O)c2ccc(OC)c(OC)c2)C1c1ccccn1 (stereo not drawn) | inactive
CC(=O)C1(C)N(O)C(C)(C)C(c2cccs2)=[N+]1[O-] (stereo not drawn) | 100 nM (active)
CCc1ccccc1NC(=O)[C@@H]1CCC(=O)N1C1OC(=O)c2c1ccc(OC)c2OC (stereo partly drawn) | inactive
COc1ccc(CNC(=O)COc2ccccc2C(=O)c2cnn(-c3ccccc3)c2)cc1OC | inactive
CC(=O)c1cccc(NC(=O)C2COc3ccccc3O2)c1 (stereo not drawn) | inactive
CCNC(=O)c1cccc(NC(=O)C2CC(=O)N(CCc3ccccc3)C2)c1 (stereo not drawn) | inactive
CC(=O)Nc1ccc(SC[C@H](Cc2ccccc2)N2CC[C@@H](C)CCC2=O)cc1 | inactive
CS(=O)(=O)Nc1ccccc1C(=O)OCC(=O)NC1CC1 | inactive

Structure (SMILES) | Potency
CCc1c(C)nc2cc(-c3cccs3)[nH]n2c1=O | inactive
CC(=O)c1c(C)[nH]c(C(=O)OCC(=O)Nc2c(C)cccc2C)c1C | inactive
CCOC(=O)c1cc2ccccc2n1CC(=O)c1ccccc1 | inactive
CN(C)S(=O)(=O)c1ccc(C(=O)NCC2(N3CCOCC3)CCCCC2)cc1 | inactive
Cc1ccc(NC(=O)NC(=O)c2ccccc2)cc1F | 562 nM (active)
O=C(NCCN1CCOCC1)c1cccc(S(=O)(=O)Nc2ccc(F)cc2)c1 | inactive
CN1C(=O)/C(=C/C=C2\SCCN2C)OC1=S | 3980 nM (active)
CCOc1ncccc1C(=O)Nc1ccc(S(=O)(=O)Nc2nc(C)cc(C)n2)cc1 | inactive
Cc1cccc(C)c1OCCN1CCOCC1 | inactive
Cc1nn2cc(-c3ccc(Cl)cc3)cnc2c1Br | 2240 nM (active)
O=C(CSc1nnc(-c2ccco2)n1CC1CCCO1)c1ccccc1 (stereo not drawn) | inactive
CCN(CC)c1ccc(NC(=O)CN2C(=O)NC3(CCc4ccccc43)C2=O)cc1 (stereo not drawn) | inactive
Cc1nc2ccccc2cc1C(=O)N/N=C/c1ccc([N+](=O)[O-])cc1 | inactive
COc1ccccc1N1CCN(C(=O)CSc2ncnc3c2cnn3-c2ccc(C)c(C)c2)CC1 | inactive
COc1ccccc1NC(=O)CSc1nnc(CNC(=O)c2ccccc2F)o1 | inactive
c1csc(-c2nnc(COc3ccc4c(c3)OCO4)o2)c1 | inactive
COc1ccccc1OCCNC(=O)C(CCSC)NC(=O)COc1ccccc1 (stereo not drawn) | inactive
COc1ccc(NC(=S)N2CCCC(CO)C2)c(OC)c1 (stereo not drawn) | inactive
COc1ccc(NC(=O)Nc2ccc3nsnc3c2)cc1 | 1780 nM (active)
CCOc1ccc2nc(NC(=O)c3cc([N+](=O)[O-])ccc3N3CCOCC3)sc2c1 | inactive
